{
  "source": "PubChem BioAssay (Tox21)",
  "note": "Inconclusive results are not listed. A number with no mark means an inactive call. The source made the active and inactive calls. Calls follow the shape of the full dose curve. % is scaled to controls: 0 for no effect and ±100 for the full control effect; potency is read from the fitted curve at half-maximal effect.",
  "data": [
    {"experiment": "qHTS assay to identify small molecule agonists of the hypoxia (HIF-1) signaling pathway - cell viability counter screen (AID 1224844); also: nearly all actives have a fitted effect of over 50% in size", "conditions": "HRE-bla ME-180 viability, CellTiter-Glo luminescence, 17 h; series mostly up to 76.8 µM; activity change, negative = cytotoxicity: at the top concentration", "source_text": "National Center for Advancing Translational Sciences [NCATS]\nNIH Chemical Genomics Center [NCGC]\nU.S. Environmental Protection Agency [EPA]\nNational Institutes of Environmental Health Sciences [NIEHS]\nNational Toxicology Program [NTP]\nU.S. Food and Drug Administration [FDA]\nHypoxia-inducible factor-1 (HIF-1) is the major hypoxia-regulated transcription factor that controls cellular responses to low oxygen concentration. HIF-1 is composed of two subunits: hypoxia responsive HIF-1-alpha and constitutively expressed HIF-1-beta, which is also known as aryl hydrocarbon receptor nuclear translocator. During hypoxic conditions, HIF-1-alpha heterodimerizes with HIF-1-beta and translocates into the nucleus where the HIF-1 complex binds to the hypoxia-response element (HRE) and activates expression of target genes such as VEGF (vascular endothelial growth factor). The HIF-1 pathway is essential to normal growth and development, and is involved in the pathophysiology of cancer, inflammation, and ischemia.\nUsing a beta-lactamase reporter-gene under control of the hypoxia response element, a cell-based assay [CellSensor(TM) HRE-bla ME-180 from Life Technologies, Carlsbad, CA] was used to measure hypoxia-induced signaling. Tox21 10K library compounds were measured for their ability to induce the reporter gene activity. The cytotoxicity of the Tox21 compound library against HRE-bla ME-180 cell line was tested in parallel by measuring cell viability using CellTiter-Glo assay (Promega, Madison, WI) in the same assay wells.\nTox21 Assay Protocol Summary:\nHRE-bla ME-180 cells were dispensed at 2,000 cells per well in 6 uL of assay medium containing 0.5% dialyzed FBS into black wall/clear-bottom 1536-well plates using a Multidrop Combi (Thermo Scientific, Waltham, MA) dispenser. After the assay plates were incubated at 37C and 5% CO2 for 5 hrs, 23 nL of compounds dissolved in DMSO, positive controls or DMSO only was transferred to each well of the assay plate using a Pintool station (Kalypsys, San Diego, CA). The assay plates were incubated at 37C and 5% CO2 for 17 hrs. One uL of LiveBLAzerTM B/G FRET substrate (CCF4-AM) (Life Technologies) was added to each well using a Flying Reagent Dispenser (FRD, Aurora Discovery, San Diego, CA). After 2 hr incubation at room temperature, fluorescence intensity (405 nm excitation, 460 nm and 530 nm emissions) was measured using an Envision plate reader (PerkinElmer, Shelton, CT). For cytotoxicity, 4 ul/well of CellTiter-Glo reagent was added into the assay plates using an FRD. After 30 min incubation at room temperature, the luminescence intensity was measured using a ViewLux plate reader (PerkinElmer).", "values": [
      {"smiles": "C=C1C(CCl)(CCl)C2(Cl)C(Cl)C(Cl)C1(Cl)C2(Cl)Cl", "note": "(stereo not given)", "Potency": "24.3 µM (active)"},
      {"smiles": "S=C1NC=NC2N=CNC12", "note": "(stereo not given)", "activity change, negative = cytotoxicity": "-20.1%"},
      {"smiles": "CC(C)(C)c1ccc(OC2CCCCC2O)cc1", "note": "(stereo not given)", "activity change, negative = cytotoxicity": "5.76%"},
      {"smiles": "Cc1cccc2c1ccc1ccccc12", "activity change, negative = cytotoxicity": "1.66%"},
      {"smiles": "CCNc1nc(NC(C)(C)C)nc(OC)n1", "activity change, negative = cytotoxicity": "8.9%"},
      {"smiles": "CC/C=C(\\C)C=O", "activity change, negative = cytotoxicity": "3.24%"},
      {"smiles": "C=Cc1ccncc1", "activity change, negative = cytotoxicity": "7.97%"},
      {"smiles": "COc1cc(/C=C/C(=O)CC(=O)/C=C/c2ccc(O)c(OC)c2)ccc1O", "Potency": "39.2 µM (active)"},
      {"smiles": "CC(C)=CCC[C@H](C)CC=O", "activity change, negative = cytotoxicity": "0.592%"},
      {"smiles": "SC1CCCCC1", "activity change, negative = cytotoxicity": "1.22%"},
      {"smiles": "CC(c1cc(C(C)(C)C)cc(C(C)(C)C)c1O)c1cc(C(C)(C)C)cc(C(C)(C)C)c1O", "activity change, negative = cytotoxicity": "18.3%"},
      {"smiles": "Cc1ccc2nc(-c3ccc(N)cc3)sc2c1S(=O)(=O)O", "activity change, negative = cytotoxicity": "-15.4% [at 35.3 µM]"},
      {"smiles": "[Cl][Eu]([Cl])[Cl]", "activity change, negative = cytotoxicity": "0.312%"},
      {"smiles": "Nc1ccc(Cl)c([N+](=O)[O-])c1", "activity change, negative = cytotoxicity": "-2.97%"},
      {"smiles": "Cc1cc(F)ccc1-c1cc(N2CC[C@@H](O)[C@H]2CO)ncc1N(C)C(=O)C(C)(C)c1cc(C(F)(F)F)cc(C(F)(F)F)c1", "Potency": "24.2 µM (active)"},
      {"smiles": "CCOC(=O)C1=NN(c2ccc(Cl)cc2Cl)C(C)(C(=O)OCC)C1", "note": "(stereo not given)", "activity change, negative = cytotoxicity": "1.33%"},
      {"smiles": "Clc1nc(C(Cl)(Cl)Cl)c(Cl)c(Cl)c1Cl", "Potency": "4.9 µM (active)"},
      {"smiles": "Cc1ccc2sc3cccc(C)c3c2c1", "activity change, negative = cytotoxicity": "-0.142%"},
      {"smiles": "O=S(=O)(c1ccc(OCc2ccccc2)cc1)c1ccccc1O", "activity change, negative = cytotoxicity": "-11.6%"},
      {"smiles": "C=COCCCC", "activity change, negative = cytotoxicity": "4.26%"},
      {"smiles": "C=CC(=O)OCCOC1C2CCC1C1CC=CC12", "note": "(stereo not given)", "activity change, negative = cytotoxicity": "4.59% [at 15.8 µM]"},
      {"smiles": "CC(C)=NNC(N)=S", "activity change, negative = cytotoxicity": "-30%"},
      {"smiles": "CCC1(C)C(=O)N(Cl)C(=O)N1Cl", "note": "(stereo not given)", "activity change, negative = cytotoxicity": "0.631%"},
      {"smiles": "O=C(O)C[C@H](O)C[C@H](O)/C=C/c1c(C2CC2)nc2ccccc2c1-c1ccc(F)cc1", "activity change, negative = cytotoxicity": "-17.5% [at 15.8 µM]"},
      {"smiles": "Nc1cc([N+](=O)[O-])cc(Cl)c1O", "activity change, negative = cytotoxicity": "-0.124%"},
      {"smiles": "Cc1ccc(N=Nc2c(O)ccc3ccccc23)c(C)c1", "Potency": "21.3 µM (active)"},
      {"smiles": "COc1cc(OC)nc(NC(=O)NS(=O)(=O)Nc2ccccc2C(=O)N(C)C)n1", "activity change, negative = cytotoxicity": "5.17%"},
      {"smiles": "C1=CCCC1", "activity change, negative = cytotoxicity": "13.5%"},
      {"smiles": "CN1CCN(c2ccccc2/C=C2\\SCCN(c3ccc(Cl)c(Cl)c3)C2=O)CC1", "Potency": "49 µM (active)"},
      {"smiles": "C=CC(C)(C)O", "activity change, negative = cytotoxicity": "9.19%"},
      {"smiles": "CCOC(=O)[C@H](C)O", "activity change, negative = cytotoxicity": "3.02%"},
      {"smiles": "O=C1C=CC(=O)N1c1cccc(N2C(=O)C=CC2=O)c1", "Potency": "11 µM (active)"},
      {"smiles": "N#CCCOCCC#N", "activity change, negative = cytotoxicity": "9.28%"},
      {"smiles": "O=[N+]([O-])c1ccc(CO)cc1", "activity change, negative = cytotoxicity": "-15.2%"},
      {"smiles": "COC(=O)c1ccc([N+](=O)[O-])cc1", "activity change, negative = cytotoxicity": "3.72%"},
      {"smiles": "Nc1c(Br)cc([N+](=O)[O-])cc1Br", "activity change, negative = cytotoxicity": "6.95%"},
      {"smiles": "CCc1cccc(C)c1N(C(=O)C(=O)O)C(C)COC", "note": "(stereo not given)", "activity change, negative = cytotoxicity": "-7.41%"},
      {"smiles": "C=C[Si](C)(C)Cl", "activity change, negative = cytotoxicity": "-0.253% [at 6.97 µM]"},
      {"smiles": "Oc1ccc2c(c1)CCC2", "activity change, negative = cytotoxicity": "0.212%"},
      {"smiles": "CC1CCC(C(C)(C)O)CC1", "note": "(stereo not given)", "activity change, negative = cytotoxicity": "4.02%"}
    ]}
  ]
}
